# The OligoGym collection
# Target: TRIM23
# Assay: pooled miR-30 sensor sort-seq; sequence = guide strand
# Conditions: shRNA
# Further: reference of the scale not given here.
row,Sequence,sensor-assay potency score (higher = more potent)
1,TTTCCGTTAACAACTTTGCAAG,-1.22
2,TACATGTTCTGTGTGAGCCATT,-1.01
3,AACTTCTGTAAACTGCTGCTGC,0.168
4,TACTGAATGCTTGTGACCCTGG,0.0097
5,TACAACAAACACAACAGCTTGA,0.537
6,TAGTAGTTTTTCCAGCACCATC,-1.64

# Target: TRIM25
# Assay: as above
# Conditions: shRNA
row,Sequence,sensor-assay potency score (higher = more potent)
1,TTGTGCTGGGAACATTTGCGGC,-1.66
2,TTTATCTTCCTTGTCGAGGTGG,0.408
3,TTGTTTTAAATCCACTAACTGT,-0.521
4,TTGTTGTAGCTGCTCCACCTTT,-0.889
5,TTTAATGTAATACTCCAGGAGC,-0.733
6,TAAATCCACTAACTGTTCCGGG,-0.339
7,TTTCCGTGTATTCTTGTTGTAG,-0.308
8,TTGAGTTCGGATGTGAGCTGGT,0.643
9,TTGAGAGATGTTGAGTTCGGAT,-0.803
10,TATAGCACTCTGACAGAGCCAC,-0.415
11,TAAATGGTGTCAAACTTGCTGT,-0.555
12,TTGAGGTCTATGGTGCTCTGGT,-0.448

# Target: TRIM2
# Assay: as above
# Conditions: shRNA
row,Sequence,sensor-assay potency score (higher = more potent)
1,TAAAATTCCATCACATTCCCAT,0.363
2,TTGAATCCACTGCTACACCTGT,-0.182
3,ATCACTTTCAGCTTAAACGGGC,-0.591
4,TTGTCTTAAATTTCCCATCGGA,0.291
5,TTAATTGAAAGTTTCATTGTAG,0.799
6,TAGAGTCTCAGAGACAGGGTAA,-0.389
7,TTCCATTTGAATCCACTGCTAC,-0.305
8,TATTGCTATTTACAGCTGCAAA,-1.54
9,TTTCCAGTGCTGTACATGCTTG,-1.12
10,TTTCATTGTAGACTAAAGCATC,-0.921
11,TTCCATTTGTAGATGCAGCTAC,0.668
12,TTTTTGTCTTAAATTTCCCATC,-1.5

# Target: TRIM38
# Assay: as above
# Conditions: shRNA
row,Sequence,sensor-assay potency score (higher = more potent)
1,TTAGTTATTCGCATTGCTGTGG,0.226
2,TAACATTTTCTTCACATCGAAG,-1.18
3,TAAACCTGGAAATAGGGCCGGA,-0.714
4,TACGTCTTCAACAAGAGCTGTG,-0.0393
5,TTAACATTTTCTTCACATCGAA,-0.794
6,TCTGTCTTCAAGTTGCTTCAGT,0.253
7,TTTTGTCACAGCTTTCTGGAGC,-0.543
8,TTTCCATTTAGTTATTCGCATT,-1.66
9,TATAAAAGGATACAACTCCGGC,-0.57
10,TTTCTTTTTGCACAGCCTGAGG,-1.54
